D2 ag-1 = HTS Assay for Allosteric Agonists of the Human D2 Dopamine Receptor: Primary Screen for Agonists | D(2) dopamine receptor (Homo sapiens), P14416 | HEK293 T-REx D2 cells, calcium flux agonist mode | activation, % at 2 µM | 0.53% of 340,000 active | AID 485358, 2010;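 active means activation over 3 SD above normal in the single-dose calcium agonist read, cut at about 30% in these data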; further: 0% is about no effect
Target sequence (P14416 whole entry, looked up): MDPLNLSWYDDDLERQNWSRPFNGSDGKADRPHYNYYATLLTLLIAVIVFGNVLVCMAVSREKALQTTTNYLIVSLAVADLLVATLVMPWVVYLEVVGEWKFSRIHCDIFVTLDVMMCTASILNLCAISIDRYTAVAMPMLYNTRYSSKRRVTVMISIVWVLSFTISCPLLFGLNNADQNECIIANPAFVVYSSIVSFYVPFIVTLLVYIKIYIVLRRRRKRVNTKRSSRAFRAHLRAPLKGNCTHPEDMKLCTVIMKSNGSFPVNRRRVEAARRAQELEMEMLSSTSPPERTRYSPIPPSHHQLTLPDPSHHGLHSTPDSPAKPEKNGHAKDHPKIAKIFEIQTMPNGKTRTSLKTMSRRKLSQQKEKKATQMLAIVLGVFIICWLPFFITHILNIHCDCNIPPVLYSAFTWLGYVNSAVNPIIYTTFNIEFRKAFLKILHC
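Tetracycline-induced HEK293 Trex cells with D2 receptor force-coupled to calcium signaling, plated overnight at 30 C and loaded with no-wash calcium dye. Calcium flux read kinetically for 180 s after compound addition; responses flag agonists.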
D2 PAM-1 = HTS Assay for Positive Allosteric Modulators of the Human D2 Dopamine Receptor: Primary Screen for Potentiators. D(2) dopamine receptor (Homo sapiens), P14416. HEK293 T-REx D2, calcium flux, EC20 dopamine potentiation. potentiation, % at 10 µM. 0.34% of 340,000 active. AID 485347, 2010;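 active means potentiation over 3 SD above the plate norm, cut at about 30% in these data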; further: 0% is about no effect
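Tetracycline-induced HEK293 T-REx cells force-coupled to calcium signalling expressed D2; compounds were pin-added after a 10 s baseline, read kinetically 180 s, then an EC20 dopamine challenge followed with a further 180 s calcium read.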
D2 ag-2 = Beta-Arrestin HTS for Positive Allosteric Modulators of the Human D2 Dopamine Receptor: Agonists; DiscoveRx PathHunter D2 beta-arrestin, luminescence, 90 min; 100% = 57 uM dopamine signal; activation, % (no concentration beside the values); 0.084% of 360,000 active; in the data active means activation above about 40%
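Agonist mode: compounds alone added to overnight-plated D2 PathHunter cells for 90 min at 37 C, with 57 uM final dopamine (EC100) defining full response. Beta-arrestin recruitment detected by chemiluminescent reagent, read after 1 h at ambient temperature.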
D2 antagonist = HTS Assay for Allosteric Antagonists of the Human D2 Dopamine Receptor: Primary Screen for Antagonists; inhibition, % at 10 µM; 2% of 340,000 active; HEK293 TREx D2 cells, calcium flux, dopamine EC80; AID 485344, 2010; D(2) dopamine receptor (Homo sapiens), P14416; in the data active means inhibition above about 30%; inactive means below that, where a call was filed; further: 0% is about no effect
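HEK293 T-REx D2 cells, tet-induced, calcium dye no-wash. Cpd pintool add, 180 s kinetic, then EC80 DA, 180 s kinetic. Ca flux read.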
D2 PAM-2 = Beta-Arrestin HTS for Positive Allosteric Modulators of the Human D2 Dopamine Receptor: Potentiators; 0.23% of 360,000 active; D(2) dopamine receptor (Homo sapiens), P14416; potentiation, % (no concentration beside the values); AID 624464, 2012; DiscoveRx D2 beta-arrestin cells, luminescence, 90 min; 100% = 57 uM dopamine signal; in the data active means potentiation above about 50%
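D2 cells co-treated with compound plus 50 nM dopamine (EC20) for 90 min at 37 deg C to detect potentiation. Beta-arrestin recruitment was read as enzyme-fragment luminescence after 1 h at ambient temperature. Full response was set by 57 uM dopamine.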
* hit, by the source's call; . = no result given; ! = not confirmed by another sample. The list is not random: actives were taken first. Their share in the collection is about 2.4%.

SMILES	D2 ag-1	D2 PAM-1	D2 ag-2	D2 antagonist	D2 PAM-2
COc1ccc(OCc2nnc(SCC(=O)Nc3cccc(Cl)c3)o2)cc1	0	-3	-4	43*	-1
CCOC(=O)C1CCCN(CCCc2ccccc2)C1 (stereo not drawn)	1	-22	-3	70*!	-11
CC(CCc1ccccc1)NC(=O)C(C)OC(=O)c1ccco1 (stereo not drawn)	-1	8	-2	-6	0
N/C(Cc1ccc([N+](=O)[O-])cc1)=N\OC(=O)Cc1ccccc1	-1	9	15	11	-1
Cc1cc(C)n2nc(SCC(=O)Nc3cccc(C(F)(F)F)c3)nc2n1	.	9	.	.	.
COc1ccc(Cl)cc1Nc1cc(C)nc2nc(-c3ccccc3C)nn12	-1	-2	.	.	.
COc1ccc(NC(=O)CN(C)C(=O)c2cc(S(=O)(=O)N(C)C)ccc2N2CCCC2)cc1	1	8	0	38*	3
COC(=O)CSc1nnc(COc2ccc3ccccc3c2)o1	0	9	5	13	2
Cn1cc(CC(=O)NCCN2CCOCC2)c2ccccc21	0	39*	0	24	-10
Cc1ccc(-n2c(N)cc(=O)nc2SCC(=O)N2CCN(c3ccccc3)CC2)cc1C	4	4	-2	-5	-20
COc1cccc(-c2cc3c(-n4cccc4)ncnc3o2)c1	-1	9	-3	37*	-15
O=C(CCN1CCN(c2ccc(Cl)cc2)CC1)Nc1ccccc1F	27	-22	-2	36*	-24
COc1ccc([N+](=O)[O-])cc1NC(=O)c1csc(C)c1	0	7	1	-7	9
CCN1CCc2c(sc(NC(=O)Nc3ccc(Cl)c(Cl)c3)c2C(N)=O)C1	109*	-13	7	72*	-16
COc1ccc(S(=O)(=O)N2CCN(CC(O)CN3CCOCC3)CC2)cc1 (stereo not drawn)	0	20	-4	-10	-3
CSC1=NSC2=NC(=O)/C(=C/c3coc4ccccc4c3=O)C(=N)N12	55*	13	1	-13	-7
Cn1c(CN2CCCCC2)nc2cc(NS(=O)(=O)c3ccc(Cl)cc3)ccc21	1	-18	-4	73*	-22
COc1ccc(OCC(=O)NNC(=O)Cn2c(=O)cnc3ccccc32)cc1	1	5	-2	10	-14
Cc1cc(NC(=O)CSc2nc(C3CCCCC3)nc3ccccc23)no1	0	-1	-1	-24	-8
O=C(/C=C/c1cccc(F)c1)NC1CCN(Cc2ccccc2)CC1	-1	-25	-3	56*	-18
Clc1ccc(CN2C3=NCCCN3c3ccccc32)cc1Cl	1	3	1	76*	-10
Cc1nc2ccccc2n1/N=C/c1ccc([N+](=O)[O-])s1	-1	1	2	8	16
CC(C)(C)c1ccc(-c2noc(CCC(=O)Nc3cccnc3)n2)cc1	2	-1	5	36*	-1
Cc1ccc(CNC(=O)c2ccc([N+](=O)[O-])o2)cc1	0	-7	-14	0	56*
COc1ccc(Nc2ncc(C#N)c(N)n2)c(OC)c1	0	-9	-4	0	-5
SMILES	D2 ag-1	D2 PAM-1	D2 ag-2	D2 antagonist	D2 PAM-2
CC(=O)c1cccc(NC(=O)CC2SC(N3CCCCC3)=NC2=O)c1 (stereo not drawn)	0	-22	1	45*	-11
COc1ccccc1NC(=O)NCC1(N(C)C)CCCCC1	0	-17	-4	59*	-16
CCOC(=O)CNC(=O)c1cc(OC)cc(OC)c1	-1	.	4	39*	-1
CCOC(=O)C1CCCN(Cc2ccc(OCc3ccccc3)cc2)C1 (stereo not drawn)	10	-38	-1	86*	-83
Cc1ccc(C)c(N2C(=O)N(Cc3cc(=O)n4ccccc4n3)c3ccccc3S2(=O)=O)c1	0	0	.	.	.
CCN(CC)CCNC(=O)C1c2cc(OC)c(OC)cc2C(=O)N(C)C1c1cccs1 (stereo not drawn)	-1	.	-4	35*	-30
COc1ccccc1NC(=O)c1ccc(Cl)c(S(=O)(=O)NCc2ccco2)c1	0	-3	4	28	0
COCCSc1ccccc1C(=O)NCC1CCCO1 (stereo not drawn)	0	2	-1	34*	-9
O=C(NCC1CCCO1)C(=O)NCC(c1ccco1)N1CCN(c2ccc(F)cc2)CC1 (stereo not drawn)	2	5	-3	9	-12
CCCCC1=CC2=CC(=O)C(C)(OC(=O)CC)C(=O)C2=CN1Cc1ccc(OC)cc1 (stereo not drawn)	0	9	3	31*	-1

Screening data from PubChem.
